Among the data in PubChem BioAssay AID624352 (Sanford-Burnham Center for Chemical Genomics, 2012) are inhibition values, retold here.

The campaign covered roughly 360,000 compounds. About 2,600 (0.72%) were called active. Shown is part of a subset that was picked to be rich in actives. A number with no mark means an inactive call.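 The calls were made as follows: active = inhibition of the luminescence signal of 40% or more relative to plate controls, in a single-dose primary screen at 18.75 µM; inactive = the rest.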

This assay in a line: blockers of HIF-2a driven luciferase – luminescence, 786-0 RCC cells, primary screen (AID 624352). The note with it: 786-0 RCC cells HIF-2a reporter, overnight, at 18.8 µM, stronger effect = higher value.
In the case of `CCN(CC(=O)NC(C)C)C(=O)CCNC(=O)c1ccc(Cl)cc1`, the inhibition was 14.3%.
Regarding `O=C(Nc1ccc2c(c1)OCCO2)C1CCCC1`, the inhibition was 41.3% (active).
In the case of `COc1cc2c(cc1O)C(SC)=NC(C)(C)C2` it was 89.4% (active); in that of `CCOC(=O)C1(Cc2ccccc2C)CCCN(C(=O)c2ccc(COC)o2)C1` (stereo unspecified), -190%; in that of `CCCOc1ccc(C(=O)C(CCC(CNCC)C(=O)c2ccc(OCCC)cc2)CNCC)cc1` (stereo unspecified), 98.1% (active).
For `CO/N=C/CC(=O)c1ccc(OC)cc1`, the inhibition was -11.6%.
`COc1ccc(OC)c(-c2c(=O)n(OCc3ccccc3Br)c3ccccc3[n+]2[O-])c1`: the inhibition is 23.8%.
In the case of `COC(=O)CCNc1ccc2c(c1)OCCO2` it was 42% (active).
As to `C[C@H](O)[C@@H]1C(=O)N2CCc3ccc(N4CCOCC4)cc3[C@@H]2C[C@@H]1N(C)C(=O)C(C)(C)C`, the inhibition is -9.89%.
In the case of `c1c2c(cc3sc(N4CCCCC4)nc13)OCCO2` it was 70.3% (active); in that of `CCOCCCN(C(=O)Cn1nnc(-c2ccc(OC)c(OC)c2)n1)C(CC)C(=O)NC1CCCC1` (stereo unspecified), 18.1%; in that of `O=C(CS(=O)(=O)Cc1ccccc1)Nc1cccnc1`, -1.93%.
For the compound `COc1ccc(C(=O)COC(=O)CN2C(=O)C3CC=CCC3C2=O)c(OC)c1` (stereo unspecified), the inhibition was -7.43%.
In the case of `Cc1cc(Br)cn2c(Cc3ccccc3C(F)(F)F)c(C3CCCCC3)nc12` it was 7.15%; in that of `CCn1c(/C=C/c2ccc([N+](=O)[O-])o2)nc2ccccc2c1=O`, 56.6% (active); in that of `COC(=O)[C@H](CC(C)C)NC(=O)N1CCCCC1C` (stereo partly specified), 10.8%.
Regarding `O=C(CSc1c2c(nc3ccc(Cl)cc13)CCCC2)NCc1ccco1`, the inhibition was 17.8%.
In the case of `CC(C)C[C@@H](N)c1nnc(SCC(=O)c2ccc(Cl)cc2)o1` it was 56.9% (active).
With `CCc1cc(=O)oc2c(C)c(OCC(=O)N3CC[C@@]4(O)CCCC[C@H]4C3)ccc12`, the inhibition is -4.19%.
Regarding `CC(C)(O)C1=C[N+](=O)CC=C1`, the inhibition was -0.393%.
As for `C=CCOc1ccc(/C=C2\SC(=S)N(CCC(=O)O)C2=O)cc1`, the figure is 90.6% (active); as for `COc1ccc(S(=O)(=O)N2C[C@H]3CON(C)[C@H]3C[C@H]2c2cccc(Br)c2)cc1`, 6%; as for `COc1cccc2c(O)cc(=O)n(C)c12`, 19.6%.
With `COc1ccc([N+](=O)[O-])cc1N(CC(=O)Nc1ccccc1C(=O)N1CCOCC1)S(C)(=O)=O`, the inhibition is 3.69%.
As to `O=C(O)CCn1c(O)c(C=C2N=c3ccccc3=N2)sc1=S`, the inhibition is 48.3% (active).
In the case of `CCOC(=O)CNc1nc(Cl)nc(Nc2ccc(OC)cc2OC)n1` it was 12.9%; in that of `CCc1cc(CNC(=O)CC2C(=O)NCCN2Cc2ccccc2C(F)(F)F)on1` (stereo unspecified), 7.76%; in that of `NS(=O)(=O)c1cc2c(cc1Cl)NC(C(Cl)Cl)NS2(=O)=O` (stereo unspecified), 2.3%.
As for `Cc1ccc(NC(=S)NC(NC(=O)Cc2cccc3ccccc23)C(Cl)(Cl)Cl)cc1` (stereo unspecified), the figure is 54.6% (active); as for `C=CCN1C(=NC(=O)COc2ccccc2)SC2CS(=O)(=O)CC21` (stereo unspecified), 4.93%; as for `O=C(CCc1ccccc1)NNc1ccc(F)cc1`, 5.59%.
For the compound `CCCCc1c(-c2ccc(Cl)cc2)ncn1CCc1ccccc1OC`, the inhibition is -111%.
With `Cc1cc(Cl)c(S(=O)(=O)Nc2ccc3c(c2)OCCO3)cc1OCC(N)=O`, the inhibition was 43.7% (active).
As for `CCN(CC)CC(=O)Nc1nn(-c2ccccc2)nc1C(N)=O`, the figure is 4.53%; as for `CSC1=NCCN1C(=O)c1ccc(S(=O)(=O)N2CCOCC2)cc1`, 4.81%; as for `COc1ccccc1C(=O)Nc1nc2nc(-c3ccccc3)cc(=O)n2[nH]1`, 4.83%.
For `CCN1CCN(C(=O)C2CCN(S(=O)(=O)c3cc(Cl)ccc3Cl)CC2)CC1`, the inhibition was 6.56%.
In the case of `CCc1c(N=O)c(-c2ccccc2)n(O)[n+]1[O-]` it was -2.82%; in that of `O=C(CCCn1c(=O)oc2ccccc21)Nc1cccnc1`, 2.59%.
Take `O=C(CCN1C(=O)c2ccccc2C1=O)Nc1ccncc1`: the inhibition is 13.6%.
As for `Cc1cccc(C(=O)Nc2ccc(C(=O)/C=C/c3cccs3)cc2)c1`, the figure is -134%; as for `C[C@H]1CN([C@@H](C)CO)C(=O)CCCn2cc(nn2)CO[C@@H]1CN(C)S(=O)(=O)c1cccs1`, 6.28%.
For `CNC(=O)NC(=O)C(C)N1CCN(C/C=C/c2ccccc2)CC1` (stereo unspecified), the inhibition is 16.3%.
With `COc1ccc(/C=N/N=C/c2c[nH]c(=O)c(C#N)c2Nc2ccccc2)cc1`, the inhibition was 22.7%.
In the case of `Nc1c(-c2cccc(Cl)c2)cnn1-c1cccc([N+](=O)[O-])c1` it was -139%; in that of `O=C1CCC(C(=O)OCC(=O)Nc2ccc(OC(F)F)cc2)=NN1`, -7.05%.
As for `CC1(C(=O)NS(=O)(=O)c2cccc(OC(F)F)c2)CCN1C(=O)COc1ccc(Cl)cc1` (stereo unspecified), the figure is 6.16%.
Turning to `C=CCNC(=O)C1CC2c3ccccc3C1c1ccccc12` (stereo unspecified), the inhibition is 15.4%.
Take `C/C(=C\c1ccccc1)C1NC(=O)c2c(sc3c2CCCC3)N1` (stereo unspecified): the inhibition was -140%.
In the case of `O=C(NCc1cccs1)c1ccc(CS(=O)Cc2ccccc2Cl)o1` (stereo unspecified) it was -0.00949%.
In the case of `Cn1c(=O)cc(SCC(=O)N2CCN(C(=O)c3ccco3)CC2)c2ccccc21` it was -11.7%.
For the compound `CCCNC(=O)C1(C)CCCN(Cc2c(C)nn(-c3ccccc3)c2C)C1` (stereo unspecified), the inhibition is 6.85%.
With `Cc1cc(C)c(SCCc2ccncc2)c(C)c1`, the inhibition was 10%.
`COc1ccc(CCNC(=O)C(=O)NCC2OCCN2S(=O)(=O)c2ccc(F)cc2)cc1OC` (stereo unspecified): the inhibition was -5.35%.
As for `O=c1cc(C(F)(F)F)[nH]c(=O)n1C1CCCCC1`, the inhibition is 3.85%.
With `CSC1=N/C(=C\C=C\c2cccs2)C(=O)S1`, the inhibition was -28.6%.
Turning to `Cc1cccc(OCC(=O)OCC(=O)Nc2ccc(Cl)cn2)c1`, the inhibition is 11.3%.
As for `CCN(CC(=O)Nc1c(F)cccc1F)C(=O)c1ccc(-c2ccc(C(C)=O)cc2)o1`, the figure is -53.4%; as for `COc1ccc(C(=O)NCC(c2ccco2)N2CCc3ccccc32)cc1OC` (stereo unspecified), 23%; as for `S=C(c1ccc(-c2ccccc2)o1)N1CCCCC1`, -291%.
As for `Cc1cc(C)nc(S/C=C/C(=O)c2ccccc2)n1`, the figure is 69.1% (active); as for `O=C1CN(C(=O)c2cc(F)cc(F)c2)c2ccccc2N1`, 11.9%; as for `COCCNC(=S)Nc1cc(S(=O)(=O)N2CCOCC2)ccc1N1CCCCC1`, 11.9%.
As for `COc1ccc(CCNC(=O)Nc2ccc3c(c2)c(=O)n(C)n3C)cc1OC`, the figure is 3.46%.
As for `CC(=O)c1cccc(-c2ccc(CN3C(CC(C)C)C(=O)N(Cc4cn(CC5CCCCC5)nn4)CCS3(=O)=O)cc2)c1` (stereo unspecified), the inhibition is 4.21%.
Regarding `CC[C@@H](C)[C@H](NC(=O)CCc1c(C)c2cc3c4c(oc3c(C)c2oc1=O)CCCC4)C(=O)O`, the inhibition is 56.9% (active).
On to `COc1ccccc1-n1nnnc1S(=O)(=O)Cc1ccc(Cl)cc1`, for which the inhibition was 86% (active).
As for `O=C(OC12CC3CC(CC(C3)C1)C2)c1ccc(NCc2cc(O)ccc2O)cc1`, the inhibition was 88.1% (active).
In the case of `COC(=O)c1ccc(COc2ccc(/C=C/C(=O)c3ccc(OC)c(CSCC(=O)O)c3)cc2OC)cc1` it was -5.92%; in that of `C/C(Cc1ccccc1)=N\NC(=O)CNC(=O)c1cccc(Br)c1`, 14%; in that of `Cc1ccc(C2=NN(C(=O)CSc3nc(N)cc(N)n3)C(c3ccco3)C2)cc1` (stereo unspecified), 24.9%.
As for `Cc1cc(C(=O)COC(=O)CNC(=O)c2ccc(F)cc2)c(C)n1Cc1ccco1`, the figure is -47.3%; as for `CC(=O)Nc1cc(-c2ccccc2N(C)C)cn2c(-c3ccc(F)c(Cl)c3)cnc12`, -0.208%.
In the case of `O=C(CNC(=O)OCc1ccccc1)Oc1cc2oc(=O)cc(-c3ccccc3)c2cc1Cl` it was -13.9%; in that of `O=C(CN1C(=O)c2ccccc2S1(=O)=O)N1CCc2ccccc21`, 82.3% (active).
For the compound `O=C1CCC(=O)N(c2ccccc2)N1`, the inhibition was 9.24%.
Take `COc1ccc(CNC(=O)COc2ccccc2C(=O)c2cnn(-c3ccccc3)c2)cc1OC`: the inhibition is -184%.
In the case of `CC(C)OCCCNC(=S)N1CCC(C(=O)c2ccc3c(c2)OCCO3)CC1` it was -5.91%; in that of `O=C(/C=C/c1ccc(Cl)c([N+](=O)[O-])c1)c1ccc(O)cc1`, 79% (active).
As for `NC(=O)c1cc(S(=O)(=O)N2CCCC2)ccc1OCc1ccc(F)cc1`, the figure is 24%; as for `O=C(c1ccccc1)c1cccn1CC(=O)N1CCN(c2ccc(F)cc2)CC1`, 12.9%; as for `O=C(c1cn(-c2ccccc2)nc1-c1cccnc1)N1CCN(S(=O)(=O)c2ccccc2F)CC1`, 9.12%.
As for `Cc1c(NC(=O)C(C)OC(=O)c2cc3c4ccccc4n(C)c3s2)c(=O)n(-c2ccccc2)n1C` (stereo unspecified), the inhibition is 4.75%.
As for `CN1OC[C@@H]2CN(S(=O)(=O)c3cccc4ccccc34)[C@H](c3ccc(N4CCCCC4)cc3)C[C@@H]21`, the figure is 7.35%; as for `CC1=CC(C)(C)Nc2ccc(OC(=O)CN3C(=O)C4CCCCC4C3=O)cc21` (stereo unspecified), 85.2% (active); as for `Cc1ccc(Cl)c(OCC(=O)NN2CCN(C)CC2)c1`, 13.6%.
In the case of `O=C1C=CC(=O)N1c1ccc(N2CCCCC2)cc1` it was 69.5% (active); in that of `CCOc1cc(/C=N/NC(=O)OC)ccc1OCCSc1ccc(Cl)cc1`, -1.68%; in that of `CC(=O)Nc1c2c(nn1-c1ccc(C)cc1C)CS(=O)C2` (stereo unspecified), 4.45%.
As for `COc1cc(C(=O)OCC(=O)NC(C)CCc2ccccc2)cc(OC)c1OC` (stereo unspecified), the figure is 26.2%.
Consider `Brc1ccc2c(c1)[C@H]1OCC[C@H]1[C@@H](c1cccs1)N2`, for which the inhibition is -2.71%.
`c1ccc(-n2cccc2)c(N2CCCCC2)c1`: the inhibition was 13.2%.
In the case of `CCOc1cc(C(=O)O)ccc1OCCOc1ccccc1`, the inhibition was 15.8%.
As for `CC1(C)OC(=O)C2=C(C[C@@H](C3CCCC3)O[C@@H]2c2ccc(Cl)cc2)O1`, the figure is 8.87%; as for `CC(C)CN(C(=O)c1ccc2c(c1)OCO2)C1CCS(=O)(=O)C1` (stereo unspecified), 24.2%.
Turning to `CCOC(=O)/C(=C\c1ccc([N+](=O)[O-])cc1)C(=O)c1cc(C(C)=O)c(Nc2ccccc2)s1`, the inhibition is 8.67%.
